The campaign covered roughly 5,500 compounds. About 2,000 (36%) were called active. Roughly 18% stayed inconclusive and do not appear here. No stated cut-off is given here; in the data, active means normalized growth mostly below about 0.91 (no sharp cut-off); inconclusive means no clear call, values can overlap the other calls; inactive means mostly above about 0.92. This is one part of the list.
Test: chemical genetic growth profiling, strain panel (AID 1159580);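 further: tested at 20 µM; growth read once vehicle control cultures reached saturation at 30 °C; 1 = growth at the plate median or of vehicle wells; lower values mean less growth of the strain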
Conditions: growth OD

Measured: normalized growth

CN[C@@H]1[C@H](O)[C@H](NC)[C@H]2O[C@@]3(O)C(=O)C[C@@H](C)O[C@H]3O[C@@H]2[C@H]1O
inactive: S. cerevisiae deletion strains, locus YJR075W, strain HOC1, active compounds read low 1.01 | S. cerevisiae deletion strains, locus YKL009W, strain mrt4, active compounds read low 1.02 | S. cerevisiae deletion strains, locus YKL068W, active compounds read low 1.01 | S. cerevisiae deletion strains, locus YKL085W, strain MDH1 (second series), active compounds read low 1.01 | S. cerevisiae deletion strains, locus YKL085W, strain MDH1, active compounds read low 1.01 | S. cerevisiae deletion strains, locus YKL160W, strain elf1, active compounds read low 1.01 | S. cerevisiae deletion strains, locus YKL190W, strain CNB1, active compounds read low 1 | S. cerevisiae deletion strains, locus YKR001C, strain vps1, active compounds read low 1.02 | S. cerevisiae deletion strains, locus YKR026C, strain gcn3, active compounds read low 1.01 | S. cerevisiae deletion strains, locus YKR091W, strain srl3, active compounds read low 1 | S. cerevisiae deletion strains, locus YLL001W, strain dnm1, active compounds read low 1.02 | S. cerevisiae deletion strains, locus YLL026W, active compounds read low 1 | S. cerevisiae deletion strains, locus YLL041C, strain sdh2, active compounds read low 0.999 | S. cerevisiae deletion strains, locus YLR027C, strain aat2, active compounds read low 1.01 | S. cerevisiae deletion strains, locus YLR039C, strain RIC1, active compounds read low 1.05 | S. cerevisiae deletion strains, locus YLR058C, strain SHM2, active compounds read low 1.01 | S. cerevisiae deletion strains, locus YLR102C, strain apc9, active compounds read low 1.02 | S. cerevisiae deletion strains, locus YLR113W, strain HOG1, active compounds read low 0.967 | S. cerevisiae deletion strains, locus YLR221C, strain rsa3, active compounds read low 0.981 | S. cerevisiae deletion strains, locus YLR258W, strain gsy2, active compounds read low 0.999 | S. cerevisiae deletion strains, locus YLR262C, strain YPT6 (second series), active compounds read low 1.05 | S. cerevisiae deletion strains, locus YLR262C, strain YPT6, active compounds read low 1.06 | S. cerevisiae deletion strains, locus YLR268W, strain sec22, active compounds read low 1.04 | S. cerevisiae deletion strains, locus YLR320W, strain mms22, active compounds read low 0.974 | S. cerevisiae deletion strains, locus YLR330W, strain CHS5, active compounds read low 1.01 | S. cerevisiae deletion strains, locus YLR342W, strain FKS1 (second series), active compounds read low 1 | S. cerevisiae deletion strains, locus YLR342W, strain FKS1, active compounds read low 1.02 | S. cerevisiae deletion strains, locus YLR357W, strain rsc2, active compounds read low 1 | S. cerevisiae deletion strains, locus YLR370C, strain arc18, active compounds read low 0.995 | S. cerevisiae deletion strains, locus YLR371W, strain rom2, active compounds read low 1.02 | S. cerevisiae deletion strains, locus YLR384C, strain iki3, active compounds read low 1.01 | S. cerevisiae deletion strains, locus YLR418C, strain cdc73, active compounds read low 1.03 | S. cerevisiae deletion strains, locus YML016C, strain PPZ1, active compounds read low 1.01 | S. cerevisiae deletion strains, locus YML032C, strain rad52, active compounds read low 1.04 | S. cerevisiae deletion strains, locus YML120C, strain ndi1, active compounds read low 1 | S. cerevisiae deletion strains, locus YML124C, strain tub3, active compounds read low 1.02 | S. cerevisiae deletion strains, locus YMR058W, strain fet3, active compounds read low 1.01 | S. cerevisiae deletion strains, locus YMR078C, strain ctf18, active compounds read low 1.02 | S. cerevisiae deletion strains, locus YMR125W, strain sto1, active compounds read low 0.99 | S. cerevisiae deletion strains, locus YMR129W, active compounds read low 0.999 | S. cerevisiae deletion strains, locus YMR205C, strain PFK2, active compounds read low 1 | S. cerevisiae deletion strains, locus YMR223W, strain ubp8, active compounds read low 1.01 | S. cerevisiae deletion strains, locus YMR231W, strain pep5, active compounds read low 1 | S. cerevisiae deletion strains, locus YMR263W, strain SAP30, active compounds read low 1.01 | S. cerevisiae deletion strains, locus YMR307W, strain GAS1, active compounds read low 1.03 | S. cerevisiae deletion strains, locus YNL067W, strain RPL9B, active compounds read low 1.02 | S. cerevisiae deletion strains, locus YNL071W, strain lat1, active compounds read low 0.996 | S. cerevisiae deletion strains, locus YNL128W, strain TEP1, active compounds read low 1.02 | S. cerevisiae deletion strains, locus YNL153C, strain GIM3, active compounds read low 1 | S. cerevisiae deletion strains, locus YNL183C, strain NPR1, active compounds read low 0.94 | S. cerevisiae deletion strains, locus YNL209W, strain ssb2, active compounds read low 0.999 | S. cerevisiae deletion strains, locus YNL233W, strain BNI4, active compounds read low 1.02 | S. cerevisiae deletion strains, locus YNL248C, strain rpa49, active compounds read low 0.954 | S. cerevisiae deletion strains, locus YNL250W, strain rad50, active compounds read low 1.02 | S. cerevisiae deletion strains, locus YNL271C, strain bni1, active compounds read low 1.01 | S. cerevisiae deletion strains, locus YNL298W, strain CLA4, active compounds read low 1.03 | S. cerevisiae deletion strains, locus YNL307C, strain MCK1, active compounds read low 1.03 | S. cerevisiae deletion strains, locus YNL322C, strain KRE1 (second series), active compounds read low 1 | S. cerevisiae deletion strains, locus YNL322C, strain KRE1, active compounds read low 1.01 | S. cerevisiae deletion strains, locus YNR049C, strain mso1, active compounds read low 1.01 | S. cerevisiae deletion strains, locus YNR052C, strain pop2, active compounds read low 1.02 | S. cerevisiae deletion strains, locus YOL006C, strain TOP1, active compounds read low 1.08 | S. cerevisiae deletion strains, locus YOL012C, strain htz1 0.978 | S. cerevisiae deletion strains, locus YOL147C, strain pex11, active compounds read low 1.02 | S. cerevisiae deletion strains, locus YOR001W, strain rrp6, active compounds read low 1.02 | S. cerevisiae deletion strains, locus YOR061W, strain CKA2, active compounds read low 1.02 | S. cerevisiae deletion strains, locus YOR069W, strain VPS5, active compounds read low 1.01 | S. cerevisiae deletion strains, locus YOR070C, strain gyp1, active compounds read low 1 | S. cerevisiae deletion strains, locus YOR080W, strain dia2, active compounds read low 1.01 | S. cerevisiae deletion strains, locus YOR083W, strain WHI5, active compounds read low 0.982 | S. cerevisiae deletion strains, locus YOR106W, strain vam3, active compounds read low 1.02 | S. cerevisiae deletion strains, locus YOR136W, strain idh2, active compounds read low 1.02 | S. cerevisiae deletion strains, locus YOR144C, strain elg1, active compounds read low 1.02 | S. cerevisiae deletion strains, locus YOR184W, strain ser1, active compounds read low 1.03 | S. cerevisiae deletion strains, locus YOR231W, strain MKK1, active compounds read low 0.953 | S. cerevisiae deletion strains, locus YOR265W, strain rbl2, active compounds read low 1.01 | S. cerevisiae deletion strains, locus YOR270C, strain vph1, active compounds read low 1.01 | S. cerevisiae deletion strains, locus YOR290C, strain snf2, active compounds read low 0.978 | S. cerevisiae deletion strains, locus YOR316C, strain cot1, active compounds read low 1.01 | S. cerevisiae deletion strains, locus YPL051W, strain arl3, active compounds read low 1.01 | S. cerevisiae deletion strains, locus YPL055C, strain LGE1, active compounds read low 1.02 | S. cerevisiae deletion strains, locus YPL078C, strain atp4, active compounds read low 1.02 | S. cerevisiae deletion strains, locus YPL106C, strain sse1, active compounds read low 0.991 | S. cerevisiae deletion strains, locus YPL240C, strain hsp82, active compounds read low 0.995 | S. cerevisiae deletion strains, locus YPL241C, strain CIN2, active compounds read low 1.01 | S. cerevisiae deletion strains, locus YPL256C, strain CLN2, active compounds read low 0.962 | S. cerevisiae deletion strains, locus YPR119W, strain clb2, active compounds read low 1.02 | S. cerevisiae deletion strains, locus YPR141C, strain kar3, active compounds read low 1.02 | S. cerevisiae deletion strains, locus YPR163C, strain tif3, active compounds read low 1.02 | S. cerevisiae deletion strains, locus YPR167C, strain met16, active compounds read low 1.03 | S. cerevisiae deletion strains, strain wtn01, active compounds read low 1.03 | S. cerevisiae strains, strain wild type, active compounds read low 1.01

From PubChem BioAssay AID1159580 (chemical genetic matrix, 2015)
